# From PubChem
# The list is not random: actives were taken first. Their share in the collection is about 7.3%.
# SMN2 splice enh: increases expression of the SMN2 splice variant. HEK293 SMN2-luciferase splicing reporter, luminescence, 30-36 h. Potency, µM (doses to about 46.1 µM), without a hit: at the highest dose activity change, positive = activation, hits mostly activators. 2.8% of 210,000 active. AID 1458; also: % of control where 0% means no effect; nearly all actives have a fitted effect of over 55% in size
#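 HEK293 cells carry an SMN2 […]–luciferase reporter in which exon 7 inclusion puts luciferase in frame. Cells were plated 10-12 h before compound addition, then incubated 30-36 h at 37C. ONE-Glo luminescence was read; sodium butyrate at 4.5 mM final served as control.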
# NPC1 prom act: activators of NPC1 promoter | Huh7 NPC1 promoter luciferase reporter, 24 h | AID 485313 | 2.4% of 320,000 active | Potency, µM (highest dose often 9.22 µM), for the others: at the highest dose activation, usual class: activators; also: % of control where 0% means no effect; nearly all actives have a fitted effect of over 60% in size
#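 Luminescence from an NPC1 promoter-driven luciferase reporter in stably transfected Huh7 cells was measured after 24 h compound treatment at 37 °C, followed by 10 min ambient incubation with luciferase detection reagent.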
# FLuc counter: firefly luciferase modulation, counter-screen for miR-21 project; P08659; purified FLuc, Km substrates, luminescence inhibition; Potency, µM (doses to about 57.5 µM), inactives show at the highest dose activity change, negative = inhibition, actives largely listed as inhibitors; 6.9% of 360,000 active; AID 588342;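 also: plate controls were vehicle for no effect and reference inhibitor for full effect; nearly all actives have a fitted effect of over 55% in size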
# Target sequence (P08659 whole entry, looked up): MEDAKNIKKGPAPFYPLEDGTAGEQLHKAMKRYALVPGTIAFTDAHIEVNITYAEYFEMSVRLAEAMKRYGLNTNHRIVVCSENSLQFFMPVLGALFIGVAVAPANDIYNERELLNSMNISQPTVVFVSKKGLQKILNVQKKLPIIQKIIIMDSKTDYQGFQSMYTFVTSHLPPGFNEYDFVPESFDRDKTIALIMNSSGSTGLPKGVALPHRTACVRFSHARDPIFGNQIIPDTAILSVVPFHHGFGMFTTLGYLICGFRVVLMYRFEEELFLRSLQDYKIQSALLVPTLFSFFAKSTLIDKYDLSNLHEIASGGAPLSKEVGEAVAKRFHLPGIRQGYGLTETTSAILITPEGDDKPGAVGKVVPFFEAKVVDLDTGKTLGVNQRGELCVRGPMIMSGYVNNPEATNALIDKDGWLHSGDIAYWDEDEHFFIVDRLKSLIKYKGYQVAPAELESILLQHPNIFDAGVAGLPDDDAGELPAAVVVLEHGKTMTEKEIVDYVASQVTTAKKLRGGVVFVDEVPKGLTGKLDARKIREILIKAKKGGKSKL
#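 Purified P. pyralis luciferase (10nM final) with 10uM D-luciferin and 10uM ATP (Km levels) in 50mM Tris acetate pH 7.5, 10mM Mg acetate, 0.01% Tween-20, 0.05% BSA; qHTS 6-point titration, ~60 µM downward; luminescence read.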
# Luc counter: blocks Kinase-Glo luciferase, a counter-screen artifact; Potency, µM (top dose mostly 38.3 µM), inactives show at the highest dose activity change, negative = inhibition, usual class: inhibitors; Q27757; 0.28% of 200,000 active; Kinase-Glo luciferase, ATP luminescence, 8 min; also: % is scaled to controls: 0 for no effect and ±100 for the full control effect; nearly all actives have a fitted effect of over 60% in size
#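 Luminescence was the read-out, taken after 8-minute incubation at ambient temperature. Luciferase turned over luciferin with 10 uM ATP in imidazole pH 7.2 buffer containing KCl, MgCl2, Tween 20 and BSA.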
# Rab9 promoter act: Rab9 promoter activation. Potency, µM (top dose mostly 9.22 µM), for inactives: at the top dose activation, negative = inhibition, actives largely listed as activators. AID 485297. 2.8% of 320,000 active. Huh7 Rab9 promoter-luciferase reporter, luminescence, 24 h; also: % of control where 0% means no effect; nearly all actives have a fitted effect of over 60% in size
#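 Luciferase signal after 10 min detection reagent at ambient indicates Rab9 promoter upregulation; stably transfected Huh7 cells were treated 24 h with compound in DMSO at 37 °C, 5% CO2.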
# ELG1 genotox: genotoxicity induction in ELG1-luciferase HEK293T cells; Potency, µM (titrated, usually from 46 µM), without a hit: at the top dose activity change, positive = activation, most hits filed as activators; 1.3% of 330,000 active; HEK293T ELG1-luciferase reporter, luminescence, 16 h; also: % of control where 0% means no effect; nearly all actives have a fitted effect of over 60% in size
#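 HEK293T cells expressing luciferase-tagged ELG1 were treated with compound or DMSO for 16 hr at 37°C. Luciferase activity was then read after 30 min with ONE-Glo at room temperature; rising signal flags genetic stress.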
# * marks the source's active call; other numbers are inactive results; ? = inconclusive; nt = not tested or not shown; [ ] = another dose, or the depositor's remark. Calls follow the shape of the dose curve; as a rule, active = well fitted curve in the direction sought with a large enough effect; inconclusive = small, poorly fitted or top-dose-only effect, or another doubt; inactive = no such curve, though single readings can be large; an effect the other way counts as inactive or inconclusive. Potency is read from the fitted curve at half-maximal effect.
SMILES,SMN2 splice enh,NPC1 prom act,FLuc counter,Luc counter,Rab9 promoter act,ELG1 genotox
c1ccc(OCCOc2ncnc3ccccc23)cc1,3.4%,3.55µM*,?,0.1%,3.98µM*,?
COc1cccc(Nc2ccc(N3CCCCC3)cc2)c1OC,nt,3.55µM*,?,nt,2.82µM*,?
CCc1ccc(-c2nc(SCC(=O)NC3CC3)n[nH]2)cc1,nt,-2.4%,13.5µM*,nt,15.1%,?
C=CCNC(=S)Nc1sc2c(c1C(N)=O)CCCC2,nt,13.8%,15.1µM*,nt,10.0%,2.2%
O=[N+]([O-])c1ccc(NCc2ccc(Cl)cc2)nc1,nt,?,15.1µM*,nt,?,?
CC(/C=C/c1ccccc1)=N\NC(=O)c1ccc2c(c1)OCCO2,-5.7%,-5.8%,?,-1.1%,-5.3%,2.3%
Cn1c(-n2cccc2)c(-c2c(-c3ccc(F)cc3)[nH]c3c2c(=O)n(C)c(=O)n3C)c(=O)n(C)c1=O,nt,nt,1.1%,nt,nt,nt
COc1ccc(C(=O)Nn2c(SCc3cccc([N+](=O)[O-])c3)nc3ccccc3c2=O)cc1,nt,3.98µM*,5.36µM*,-12.1%,3.55µM*,0.731µM*
CC(=O)C=NCC(=O)O,-15.0%[9.22 µM],nt,nt,0.4%[7.66 µM],nt,nt
Cc1ccc2cc3cc(C(=O)N4CCCCC4C)oc3nc2c1 (configuration not stated),11.2µM*,1.41µM*,3.01µM*,-4.2%,1.58µM*,?
CN(C)c1ccc(-c2ccncc2)cc1,?,15.0%,?,14.1%,20.2%,?
COc1ccc(-c2[nH]ncc2/C=N\NC(=O)c2ccc(Br)o2)cc1OC,nt,3.7%,-19.0%,nt,-0.1%,0.4%
O=S(=O)(Nc1ccc2c(c1)OCCO2)c1cccs1,1.2%,1.6%,?,-0.5%,4.5%,7.31µM*
O=C(c1cnccn1)N1CCC2(CC1)CN(c1ncccn1)C2,-3.1%,nt,nt,-5.3%,nt,nt
O=C(c1ccc2c(c1)N(Cc1cccc(Cl)c1)C(=O)c1ccccc1S2=O)N1CCN(c2cccc(C(F)(F)F)c2)CC1 (configuration not stated),nt,nt,-0.2%,nt,nt,nt
C/C(=N\NC(=O)c1cc(C)oc1C)c1ccc2c(c1)OCO2,11.7%,18.1%,?,2.1%,?,10.9%
Cc1cc(C)n2nc(-c3ccc(Cl)cc3)nc2n1,15.8µM*,nt,15.1µM*,nt,nt,nt
Cc1c(CC(=O)NCCCC(=O)O)c(=O)oc2cc3c(cc12)CCC(C)(C)O3,nt,-34.4%,?,nt,-33.1%,-8.2%
COc1cc(/C=C/c2nc(-c3ccccc3O)n[nH]2)cc(OC)c1OC,?,13.1%,?,-3.1%,3.0%,-0.6%
CCOC(=O)c1sc(N2N=C(C)C(N=Nc3cccc(C)c3)C2=O)nc1C (configuration not stated),nt,20.8%,6.75µM*,nt,14.8%,-2.7%
COc1cccc(OC)c1C(=O)NNC(=O)c1cccc(COc2ccc3c(c2)CCC3)c1,1.41µM*,0.447µM*,4.78µM*,-2.0%,0.562µM*,0.366µM*
CCOc1ccc(C(=O)COC(=O)CC)cc1,3.0%,-1.8%,5.36µM*,-2.4%,-0.4%,-0.5%
O=C(COc1ccccc1)NC1=NCCS1,-27.8%,-4.6%,7.57µM*,-23.9%,-1.6%,14.6µM*
CC(=O)c1cccc(OCc2cc(C(=O)N3C[C@H]4CC[C@H]3C4)no2)c1,nt,2.51µM*,9.53µM*,nt,2µM*,?
O=C(Oc1ccccc1)C1O[C@@H]1c1ccccc1 (some centres not stated),-3.5%,nt,nt,-0.5%,nt,nt
SMILES,SMN2 splice enh,NPC1 prom act,FLuc counter,Luc counter,Rab9 promoter act,ELG1 genotox
Cc1ccc(-c2nnc(SCC#CCOC(=O)c3ccco3)o2)cc1,-2.5%,5.3%,16.9µM*,14.6%,?,?
CC(C)NC(=O)c1cc(-c2cccs2)on1,12.6µM*,3.16µM*,15.1µM*,-4.1%,2.82µM*,4.47µM*
O=C(NC(=O)N1CCN(c2ccccc2)CC1)c1ccc(Cl)cc1,12.6µM*,0.9%,26.9µM*,2.4%,20.4%,?
CC1(C)CC(=O)c2cc(-c3nc(-c4ccc(F)cc4)cs3)c(=O)[nH]c2C1,-0.3%,nt,2.0%,nt,nt,nt
Cc1ccc2nc(-c3ccc(NC(=O)COC(=O)c4ccc(Br)o4)cc3)sc2c1,0.501µM*,0.794µM*,3.38µM*,-0.4%,0.398µM*,1.16µM*
COc1ccccc1CNC(=O)CSc1ccc(-c2sc(-c3ccccc3)nc2C)nn1,nt,nt,-19.3%,nt,nt,nt
Cc1ccccc1NC(=O)c1c(C)oc2ccc(O)c(CN3CCCCCC3)c12,-12.6%,nt,-4.4%,nt,nt,nt
Clc1ccc(-n2ncc3c(N4CCCCCC4)ncnc32)cc1,-101.2%,-11.4%,0.19µM*,-10.8%,-17.8%,0.146µM*
Cc1ccc(S(=O)(=O)Nn2c(O)c(C=C3N=c4ccccc4=N3)sc2=S)cc1,nt,-0.3%,16.9µM*,nt,2.1%,-3.1%
CCOC(=O)c1ccc(N2C(=O)c3[nH]nc(-c4ccc(OC)cc4)c3C2c2ccc(C)cc2)cc1 (configuration not stated),-42.6%,nt,-0.8%,nt,nt,nt
COc1ccc(NC(=O)n2ncc3c(C)cccc32)cc1OC,nt,2.24µM*,1.9µM*,nt,3.16µM*,?
COc1ccc(-n2nc([N+](=O)[O-])c(=NCCc3ccc(C)cc3)n2O)cc1,nt,?,-6.1%,nt,?,-1.0%
CCN(CC)S(=O)(=O)c1cc(NC(=O)c2ccc(Br)s2)ccc1C,-11.6%,19.7%,12µM*,3.3%,0.7%,4.7%
O=C(CSc1ncc(-c2ccccc2)nn1)NCc1ccco1,nt,0.4%,-1.4%,-0.4%,-6.0%,-2.6%
CC(=O)Nc1ccc(NC(=S)NC(=O)/C=C/c2ccco2)cc1,nt,0.5%,-1.2%,nt,4.1%,-2.0%
COCCn1c(C)cc(/C=C2/SC(=O)N(CC(=O)N3CCCC3)C2=O)c1C,nt,2.0%,19µM*,nt,15.6%,17.0%
Cc1cc(C(=O)Nc2ccc(Cl)cc2)c(C)n1Cc1cccs1,nt,0.708µM*,0.601µM*,nt,0.316µM*,2.31µM*
CCCCCCCC/C=C\CCCCCCCC(=O)N[C@@H](CO)Cc1ccc(O)cc1,nt,nt,nt,2.3%,nt,nt
CCn1c(C)cc(C=C2C(=O)c3ccccc3C2=O)c1C,?,?,0.477µM*,-21.2%,?,?
CCOc1cccc(C(=O)Nc2ccc(-c3nc4ncccc4o3)cc2C)c1,nt,nt,-3.7%,nt,nt,nt
COC(=O)c1cc(NC(=O)c2cc3ccccc3o2)cc(C(=O)OC)c1,nt,-4.1%,?,nt,10.2%,-8.3%
Nc1nnc(-c2cc3ccccc3oc2=O)s1,17.8µM*,?,?,-9.3%,1.58µM*,?
Cc1cccc(N2CCN(C(=O)C3CCN(S(=O)(=O)c4ccc5c(c4)oc(=O)n5C)CC3)CC2)c1C,-29.1%,nt,-8.3%,nt,nt,nt
COc1ccc(/C=C/C(=O)Nc2sc(C)c(C)c2C(=O)O)cc1,1.0%,nt,1.35µM*,nt,nt,nt
CN(CC(=O)Nc1ccc2c(c1)OCO2)S(=O)(=O)c1cccs1,nt,?,16.9µM*,nt,?,?
CCc1ccc(C(=O)CN2CCSC2=N)cc1,?,1.58µM*,3.01µM*,-5.5%,0.708µM*,?
O=C(Cn1c(=O)n(Cc2ccco2)c(=O)c2ccccc21)Nc1ccc(Cl)cc1Cl,-2.0%,nt,3.2%,nt,nt,nt
